In the library only some 1.6% were active in any assay of this set; here they are far more common.
p53ts 32C tox: cytotoxicity in p53ts cells at permissive temperature; H1299-p53A138V at 32C, ATP luminescence viability, 24 h; Potency, µM (doses to about 46.1 µM), without a hit: top-dose activity change, negative = cytotoxicity, usual class: cytotoxic; 0.93% of 130,000 active; AID 924;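 note: 0% = DMSO and -100% = full killing by reference compound; nearly all actives have a fitted effect of over 55% in size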
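Viability by ATPlite luminescence after 24 h compound treatment (up to 46 uM) at the permissive 32C. Cells are H1299 carrying p53 A138V. Scale runs from DMSO basal to 100 uM tamoxifen as full kill; AC50 from Hill fits.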
Peg3 imprint: inducers of genomic imprint erasure in mouse ES cells | AID 1948 | 0.02% of 110,000 active | Potency, µM (top dose mostly 60.7 µM), for the others: at the top dose activity change, positive = activation, actives largely listed as activators | mouse ES Peg3-LacZ reporter, beta-gal luminescence, 40 h
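Readout: BetaGlo luminescence (5 min, room temp) for LacZ from the normally silent maternal Peg3 allele in female Peg3LacZ-Neo ES cells. Cells 300/well, 40 h, 37C, 5% CO2. Data normalized per plate to negative controls.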
p53ts 39C kill: p53ts cell cytotoxicity, nonpermissive temperature; H1299-p53A138V viability at 39C, ATP luminescence, 24 h; Potency, µM (top dose mostly 46.1 µM), inactives show at the highest dose activity change, negative = cell killing, most hits filed as cytotoxic; 1.5% of 130,000 active; note: % is set by controls: 0 for no effect and ±100 for the full control effect; nearly all actives have a fitted effect of over 55% in size
Active calls of the source: *; ? = inconclusive; . = no result shown; [ ] = remark or other dose. Calls come from the whole dose curve; as a rule, active = well fitted curve in the direction sought with a large enough effect; inconclusive = small, poorly fitted or top-dose-only effect, or another doubt; inactive = no such curve, though single readings can be large; an effect the other way counts as inactive or inconclusive. Potency is the fitted concentration of half-maximal effect.

SMILES | p53ts 32C tox | Peg3 imprint | p53ts 39C kill
COc1cccc(-c2nc(CS(=O)(=O)CC(=O)NCc3cccc(Cl)c3)c(C)o2)c1 | 4% | -4%[10.9 µM] | -9%
Cc1cc(NC(=O)CSc2nnc(-c3ccc4c(c3)OCCO4)o2)no1 | 5µM* | -81% | 0.79µM*
Cc1ccc(NC(=O)C(Cc2ccccc2)NS(=O)(=O)c2cccc3nsnc23)c(C)c1 (centres undefined) | -8% | -7%[10.9 µM] | 5%
O=C(CSc1nc(=O)n(Cc2ccncc2)c2c1CCC2)Nc1ccccc1 | -8% | -7%[10.9 µM] | -9%
Cc1cccc(C)c1OCCn1c(CCNC(=O)C2CCCCC2)nc2ccccc21 | 17% | -6%[10.9 µM] | ?
Fc1ccc(Cc2cn3cc(-c4ccccc4)nc3s2)cc1 | 3.2µM* | -20%[10.9 µM] | 2.5µM*
O=C(Nc1ccccc1N1CCN(C(=O)c2ccc(Cl)cc2)CC1)c1cc2ccccc2o1 | 17% | -2% | 4%
Cc1ccc(SCC(=O)Nc2ccc3oc(-c4cccc(C)c4)nc3c2)cc1 | -14% | -13%[10.9 µM] | -11%
c1cncc(-c2csc(NCc3ccco3)n2)c1 | -18% | . | -21%
COc1ccc2nc(NC(=O)c3cc(=O)c4cc(C)cc(C)c4o3)sc2c1 | -8% | -2%[10.9 µM] | 10%
COc1ccc(-c2nnn3c2nc(NCc2ccccc2)c2ccccc23)cc1 | -4% | -11%[10.9 µM] | -13%
Cc1ccc(NC(=O)c2cnn3c(C(F)F)cc(-c4ccccc4)nc23)cc1F | -4% | -5%[10.9 µM] | 8%
Cc1ccc(-n2cnc3cc(C(=O)NC4CCCCCC4)ccc32)cc1Cl | -1% | -8%[10.9 µM] | 38%
COc1cccc(NC(=O)C2CCN(c3ccc(Sc4ccc(C)cc4)nn3)CC2)c1 | 7% | -3%[10.9 µM] | -3%
C=CCN1C=CC(=C/C=C(/C#N)C(=O)OCC)C=C1 | 10µM* | . | ?
COc1ccc(C(=O)Nc2cccc(C)c2)cc1 | 6.3µM* | -87% | 5µM*
Cc1cc2c(cc3c(SCc4ccc(Cl)cc4)nnc(C)n32)o1 | -10% | -13%[10.9 µM] | 10µM*
CCOc1cc(S(=O)(=O)n2c(C)nc3ccccc32)ccc1F | -11% | -38% | 22%
COCn1c(-c2ccc(OC)cc2)nc2ccccc21 | 7.9µM* | . | 11µM*
Cc1ccc2oc(C(=O)Nc3nc(-c4ccc(F)cc4)ns3)c(C)c2c1 | -7% | 2%[10.9 µM] | -5%
O=C(O)c1cc(-c2cccs2)nc2cc3c(cc12)OCCO3 | ? | -13% | 10µM*
Cc1ccn2c(=O)cc(CSc3nnc(C)s3)nc2c1 | 7% | -4%[10.9 µM] | -3%
COc1cc(NC(=O)c2nc3ccccc3n(C)c2=O)cc(OC)c1OC | -5% | 3%[10.9 µM] | -19%
COc1cc(OC)cc(C(=O)Nc2ccc(S(=O)(=O)N3CCCCC3c3cccnc3)cc2)c1 (centres undefined) | -7% | 10%[10.9 µM] | -14%
Cc1cccc(NC(=O)CSc2n[nH]c(-c3ccncc3)n2)c1 | 18% | -12% | 19%
SMILES | p53ts 32C tox | Peg3 imprint | p53ts 39C kill
O=C(Cn1nnc(-c2ccc3c(c2)OCO3)n1)N1CCOCC1 | 6% | -5% | 6%
CCCC(=O)Nc1cccc(-c2nc3cc(C)c(C)cc3o2)c1 | 16µM* | -45% | ?
Cc1cccc(NC(=O)CSc2nnc3[nH]c(=O)cc(-c4ccccc4)n23)c1C | 2% | -5%[10.9 µM] | 1.3µM*
CCC(C)NC(=O)Cn1c(=O)n(-c2cc(OC)cc(OC)c2)c(=O)c2ccccc21 (centres undefined) | 5% | 11%[10.9 µM] | 34%
O=C(Nc1ccc2oc(-c3ccc(Br)cc3)nc2c1)c1cc2ccccc2o1 | -2% | 2%[10.9 µM] | 8%
Fc1cccc2sc(Nc3nnc(-c4ccccc4)o3)nc12 | 16µM* | -51% | 10µM*
O=C(CSc1nnc(NC(=O)c2ccco2)s1)NC1CCCCC1 | 4% | -12% | -15%
O=c1oc2ccccc2cc1-c1cn2cc(Cc3ccccc3F)sc2n1 | 5% | -22%[10.9 µM] | -16%
Cc1cc(=O)[nH]c(SCC(=O)N2CCC(C(N)=O)CC2)n1 | 4% | 12% | 4%
O=C(Nc1ccccc1C(F)(F)F)c1noc2c1CCCCC2 | 13µM* | -9%[10.9 µM] | 13µM*
CCn1c(SCC(=O)Nc2cc(C)on2)nc2c(c1=O)SC(C)C2 (centres undefined) | 4% | -8% | 11%
CCOC(=O)c1ccc(NC(=O)c2nc(SC(C)C)ncc2Cl)cc1 | -5% | -8%[10.9 µM] | -1%
COc1ccc(-c2ccc(-c3nnn(CC(=O)N4CCOCC4)n3)cc2)cc1 | 2.5µM* | -7% | ?
Cc1cccc(NCc2nnc3n2CCCCC3)c1C | 5% | ? | 34%
CC(=O)NCCNc1nc(-c2cccc(C#N)c2)nc2ccccc12 | 8% | -7% | -11%

Screening results as filed in PubChem.
